Reference: PubChem BioAssay
For some assays here: Results with a measured potency or affinity are listed apart. The source made the active and inactive calls. Unless noted, the rule behind the calls is not given here.

What was measured:
[1] = antimalarial activity against Dd2 strain (AID 2302;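 active = growth inhibition above 50% at the single 2 µM test dose, taken to imply half-maximal potency below 2 µM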;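 note: 0% = DMSO untreated growth and 100% = chloroquine plus artemisinin killed control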); details: P. falciparum Dd2 in RBCs, LDH growth readout, 72 h; at 2 µM; stronger effect = higher value
[2] = HepG2 cytotoxicity, primary screen, cytotoxicity control for P. falciparum antimalarial project, cell-based, ATP luminescence (AID 2303;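 active = inhibition above 50%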;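 note: 0% = DMSO wells and 100% = digitonin-killed cells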); details: HepG2 viability, 24-48 h, at 10 µM, stronger effect = higher value
[3] = target: L-lactate dehydrogenase (Plasmodium falciparum (isolate CDC / Honduras)) (UniProt Q27743); assay: PfLDH activity inhibition – cell lysate, 3D7 strain, counter-screen for P. falciparum growth inhibition project (AID 2304);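 note: 0% = vehicle and 100% = reference inhibitor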; details: P. falciparum 3D7 crude extract, LDH APAD/NBT absorbance; at 2 µM; stronger effect = higher value
[4] = inhibition of 3D7 malaria parasite growth – strain 3D7 (AID 2306);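 note: 0% = DMSO wells and 100% = chloroquine plus artemisinin control wells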; details: P. falciparum 3D7 erythrocytic growth, LDH absorbance, 72 h; at 2 µM; stronger effect = higher value
[5] = target: Calcium-dependent protein kinase 1 (Plasmodium falciparum (isolate 3D7)) (UniProt P62344); assay: PfCDPK1 kinase inhibitors, biochemical, TCAMS library (AID 1159585; cut-off not given, nearly all actives have IC50 up to about 0.98 µM;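 note: inhibitors leave more ATP so luminescence rises with inhibition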); details: recombinant PfCDPK1, Kinase-Glo ATP depletion luminescence
[6] = target: Plasmodium falciparum protein kinase 6 (PK6, PF3D7_1337100) (UniProt Q8IDW1); assay: PfPK6 kinase inhibitors, biochemical, TCAMS library (AID 1159586); details: recombinant PfPK6, Kinase-Glo ATP depletion luminescence
[7] = target: Protein kinase 7 (PK7), Plasmodium falciparum 3D7 (PF3D7_0213400) (UniProt Q7YTF7); assay: inhibition of Plasmodium PK7 catalytic activity – biochemical, TCAMS antimalarial set, Kinase-Glo luminescence (AID 1159587); details: recombinant PfPK7, Kinase-Glo ATP depletion luminescence
[8] = target: Calcium-dependent protein kinase 4 (Plasmodium falciparum (isolate 3D7)) (UniProt Q8IBS5); assay: PfCDPK4 kinase inhibitors, biochemical, TCAMS library (AID 1159588; cut-off not given, nearly all actives have IC50 up to about 0.91 µM); details: recombinant PfCDPK4, Kinase-Glo ATP depletion luminescence
Sequence of Calcium-dependent protein kinase 4 (Plasmodium falciparum (isolate 3D7)) (Q8IBS5 whole entry, looked up): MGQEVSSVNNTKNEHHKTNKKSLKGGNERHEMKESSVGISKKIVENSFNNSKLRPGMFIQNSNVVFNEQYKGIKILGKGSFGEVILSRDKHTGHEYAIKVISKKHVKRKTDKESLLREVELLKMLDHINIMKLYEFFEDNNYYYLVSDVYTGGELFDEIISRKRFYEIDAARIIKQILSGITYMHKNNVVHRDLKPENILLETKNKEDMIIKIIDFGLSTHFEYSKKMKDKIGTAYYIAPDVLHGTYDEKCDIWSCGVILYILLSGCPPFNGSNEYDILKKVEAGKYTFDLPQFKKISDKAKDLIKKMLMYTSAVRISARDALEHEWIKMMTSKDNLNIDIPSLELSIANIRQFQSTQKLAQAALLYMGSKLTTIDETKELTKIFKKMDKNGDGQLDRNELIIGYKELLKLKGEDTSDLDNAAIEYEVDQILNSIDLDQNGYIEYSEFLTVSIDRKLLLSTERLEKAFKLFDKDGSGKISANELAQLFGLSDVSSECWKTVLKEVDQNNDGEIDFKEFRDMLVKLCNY

Sequence of L-lactate dehydrogenase (Plasmodium falciparum (isolate CDC / Honduras)) (Q27743 whole entry, looked up): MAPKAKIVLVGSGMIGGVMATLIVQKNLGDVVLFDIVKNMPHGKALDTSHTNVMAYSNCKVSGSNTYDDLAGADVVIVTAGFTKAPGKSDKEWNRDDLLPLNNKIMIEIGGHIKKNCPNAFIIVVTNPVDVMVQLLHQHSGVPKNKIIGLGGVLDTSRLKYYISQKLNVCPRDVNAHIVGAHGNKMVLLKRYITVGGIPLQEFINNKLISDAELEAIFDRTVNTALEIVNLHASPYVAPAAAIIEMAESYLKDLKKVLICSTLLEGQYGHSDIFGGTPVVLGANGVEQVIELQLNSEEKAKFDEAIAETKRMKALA
Sequence of Protein kinase 7 (PK7), Plasmodium falciparum 3D7 (PF3D7_0213400) (Q7YTF7 1-343): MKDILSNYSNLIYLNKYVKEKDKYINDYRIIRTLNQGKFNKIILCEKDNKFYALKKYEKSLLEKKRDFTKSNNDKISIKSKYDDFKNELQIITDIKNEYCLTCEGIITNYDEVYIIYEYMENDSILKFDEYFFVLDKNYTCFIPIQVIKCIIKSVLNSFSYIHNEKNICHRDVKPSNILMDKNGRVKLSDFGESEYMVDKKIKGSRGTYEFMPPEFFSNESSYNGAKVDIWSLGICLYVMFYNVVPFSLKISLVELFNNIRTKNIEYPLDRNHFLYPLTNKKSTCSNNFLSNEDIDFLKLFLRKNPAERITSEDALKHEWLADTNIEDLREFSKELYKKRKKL
Sequence of Calcium-dependent protein kinase 1 (Plasmodium falciparum (isolate 3D7)) (P62344 whole entry, looked up): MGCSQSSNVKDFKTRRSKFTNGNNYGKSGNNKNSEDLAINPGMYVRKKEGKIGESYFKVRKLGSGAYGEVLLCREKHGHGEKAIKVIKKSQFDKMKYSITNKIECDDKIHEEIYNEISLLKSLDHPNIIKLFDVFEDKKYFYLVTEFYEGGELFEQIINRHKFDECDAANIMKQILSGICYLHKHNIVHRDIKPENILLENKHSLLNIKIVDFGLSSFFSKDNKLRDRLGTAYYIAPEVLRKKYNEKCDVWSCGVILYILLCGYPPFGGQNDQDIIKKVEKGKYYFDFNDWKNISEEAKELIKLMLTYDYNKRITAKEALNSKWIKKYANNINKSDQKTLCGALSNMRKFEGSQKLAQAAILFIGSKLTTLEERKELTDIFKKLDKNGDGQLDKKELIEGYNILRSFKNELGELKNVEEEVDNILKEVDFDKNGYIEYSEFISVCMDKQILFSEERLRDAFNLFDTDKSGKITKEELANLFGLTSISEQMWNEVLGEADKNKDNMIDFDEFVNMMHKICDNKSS
Sequence of Plasmodium falciparum protein kinase 6 (PK6, PF3D7_1337100) (Q8IDW1 1-305): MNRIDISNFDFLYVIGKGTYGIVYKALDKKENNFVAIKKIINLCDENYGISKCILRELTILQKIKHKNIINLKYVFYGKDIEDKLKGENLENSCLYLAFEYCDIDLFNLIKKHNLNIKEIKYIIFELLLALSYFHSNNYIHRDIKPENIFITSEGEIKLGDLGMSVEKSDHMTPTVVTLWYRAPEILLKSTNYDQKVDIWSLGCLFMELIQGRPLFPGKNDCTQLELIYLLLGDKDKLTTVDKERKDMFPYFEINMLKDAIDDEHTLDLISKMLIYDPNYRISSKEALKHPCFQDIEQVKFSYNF

CC(C)CCN1CCC(Oc2ccc(NC(=O)c3cccs3)cc2Cl)C1 (stereo not given)
inactive: inhibition [2] 17% | inhibition [3] 2% | outcome [5] | outcome [6] | outcome [7] | outcome [8]
active: growth inhibition [1] 93% | growth inhibition [4] 94%

O=C(Nc1cccc(CN2CCN(C(=O)c3cccc(Cl)c3)CC2)c1)c1ccco1
inactive: inhibition [2] 7% | inhibition [3] 2% | outcome [5] | outcome [6] | outcome [7] | outcome [8]
active: growth inhibition [1] 94% | growth inhibition [4] 96%

CCc1c(C)nc(-n2nc(C)cc2NC(=O)C2c3ccccc3Oc3ccccc32)[nH]c1=O
inactive: inhibition [2] 37% | inhibition [3] 1% | outcome [5] | outcome [6] | outcome [7] | outcome [8]
active: growth inhibition [1] 80% | growth inhibition [4] 89%

Cc1cc(C)c(NC(=O)NC2CCN(CCCCCNC(=O)/C=C/c3ccc(Cl)c(Cl)c3)C2)c(C)c1 (stereo not given)
inactive: growth inhibition [1] 48% | inhibition [2] 23% | inhibition [3] 1% | outcome [5] | outcome [6] | outcome [7] | outcome [8]
active: growth inhibition [4] 99%

COc1ccc2nccc([C@@H](O)CN3CCC(NCCOc4ccccc4C(F)(F)F)CC3)c2c1
inactive: inhibition [2] 2% | inhibition [3] -5% | outcome [5] | outcome [6] | outcome [7] | outcome [8]
active: growth inhibition [1] 95% | growth inhibition [4] 98%

COC(=O)c1cccc(CNCc2ccc(-c3ccc(-c4nc5ccc(C(F)(F)F)cc5[nH]4)cc3)cc2)c1
active: growth inhibition [1] 98% | growth inhibition [4] 101%
inactive: inhibition [2] 22% | inhibition [3] 0% | outcome [5] | outcome [6] | outcome [7] | outcome [8]

CON(CCCN(C)C)C(=N)N
inactive: growth inhibition [1] -4% | inhibition [2] 3% | inhibition [3] 1% | outcome [5] | outcome [6] | outcome [7] | outcome [8]
active: growth inhibition [4] 92%

CCSc1nnc(C2CCCN(CC(=O)Nc3cc(C(F)(F)F)ccc3Cl)C2)n1CC (stereo not given)
inactive: inhibition [2] 0% | inhibition [3] 5% | outcome [5] | outcome [6] | outcome [7] | outcome [8]
active: growth inhibition [1] 96% | growth inhibition [4] 99%

COc1cccc(C(O)CNc2ccnc(Nc3cccc(-c4csc(C)n4)c3)n2)c1 (stereo not given)
active: growth inhibition [1] 73% | growth inhibition [4] 99%
inactive: inhibition [2] 38% | inhibition [3] -8% | outcome [5] | outcome [6] | outcome [7] | outcome [8]

CCC[C@@H]([C@@H](CC(C)C)C(=O)N[C@@H](CCCCNC(=O)c1cccc(OC)c1)C(=O)Nc1nccs1)N(O)C=O
inactive: inhibition [2] 5% | inhibition [3] -4% | outcome [5] | outcome [6] | outcome [7] | outcome [8]
active: growth inhibition [1] 99% | growth inhibition [4] 100%

Cc1cc(NCc2ccccc2)nc2cc(O)ccc12
inactive: inhibition [2] -7% | inhibition [3] 6% | outcome [5] | outcome [6] | outcome [7] | outcome [8]
active: growth inhibition [1] 80% | growth inhibition [4] 98%

CC(=O)N(C)c1cccc(C(=O)Nc2cccc(-c3cccc(-c4nc5ccc(C(F)(F)F)cc5[nH]4)c3)c2)c1
inactive: growth inhibition [1] 41% | inhibition [2] 49% | inhibition [3] -5% | outcome [5] | outcome [6] | outcome [7] | outcome [8]
active: growth inhibition [4] 97%

CCCCCn1c(Sc2ccc(C#N)c([N+](=O)[O-])c2)nnc1-c1cc(OC)cc(OC)c1
active: growth inhibition [4] 93%
inactive: growth inhibition [1] 24% | inhibition [2] 17% | inhibition [3] 1% | outcome [5] | outcome [6] | outcome [7] | outcome [8]

CC(C)(C)OC(=O)/C=C(\C(=O)OCc1ccc([N+](=O)[O-])cc1)c1csc(NC(c2ccccc2)(c2ccccc2)c2ccccc2)n1
active: growth inhibition [1] 97% | growth inhibition [4] 96%
inactive: inhibition [2] 2% | inhibition [3] 3% | outcome [5] | outcome [6] | outcome [7] | outcome [8]

COc1ccc(-c2cccc(NC(=O)c3cccc(Cl)c3)c2)cc1CNC(C)C
inactive: growth inhibition [1] 8% | inhibition [2] 15% | inhibition [3] -2% | outcome [5] | outcome [6] | outcome [7] | outcome [8]
active: growth inhibition [4] 102%

CN(Cc1cccc(F)c1)C1CCN(c2cc(NC(=O)c3ccc(F)cc3)ccn2)CC1
inactive: growth inhibition [1] 36% | inhibition [2] -3% | inhibition [3] 3% | outcome [5] | outcome [6] | outcome [7] | outcome [8]
active: growth inhibition [4] 95%

O=S(=O)(c1ccc(OC(F)(F)F)cc1)C1C[C@H]2CC[C@@H](C1)N2S(=O)(=O)c1ccc(Cl)c(C(F)(F)F)c1 (stereo not given in full)
active: growth inhibition [1] 95% | growth inhibition [4] 100%
inactive: inhibition [2] 1% | inhibition [3] -5% | outcome [5] | outcome [6] | outcome [7] | outcome [8]

CC1CCN(c2nc(C(=O)Nc3cccc4c3CCCC4)c(C(C)C)s2)CC1
active: growth inhibition [4] 96%
inactive: growth inhibition [1] 49% | inhibition [2] 14% | inhibition [3] 3% | outcome [5] | outcome [6] | outcome [7] | outcome [8]

Cc1cc(N2Cc3ccccc3C2)nc(Nc2cccc(C#N)c2)n1
active: growth inhibition [1] 97% | growth inhibition [4] 100%
inactive: inhibition [2] 6% | inhibition [3] -2% | outcome [5] | outcome [6] | outcome [7] | outcome [8]

CCCc1cc(Cc2cnc(N)nc2N)cc2c1OC(C)C2C (stereo not given)
active: growth inhibition [4] 98%
inactive: growth inhibition [1] 0% | inhibition [2] 32% | inhibition [3] -3% | outcome [5] | outcome [6] | outcome [7] | outcome [8]

O=C(Nc1ccc2ccccc2c1)N1CCC(NCc2cccc([N+](=O)[O-])c2)CC1
inactive: growth inhibition [1] -3% | inhibition [2] -1% | inhibition [3] 2% | outcome [5] | outcome [6] | outcome [7] | outcome [8]
active: growth inhibition [4] 98%

Cc1ccc(NC(=O)c2cc(Br)cc(N3CCC(N(C)C)CC3)c2)cc1F
active: growth inhibition [1] 80% | growth inhibition [4] 100%
inactive: inhibition [2] 23% | inhibition [3] -3% | outcome [5] | outcome [6] | outcome [7] | outcome [8]

O=C(/C=C/c1ccc(-c2ccccc2)cc1)NCCCCCN1CCC(c2c[nH]c3ccccc23)CC1
active: inhibition [2] 91% | growth inhibition [4] 97%
inactive: growth inhibition [1] 23% | inhibition [3] 6% | outcome [5] | outcome [6] | outcome [7] | outcome [8]

COc1ccc(Cl)cc1N1CCN(CCCNC(=O)c2ccc(-c3nc4cc(Cl)c(C)cc4[nH]3)c(F)c2)CC1
inactive: inhibition [2] -1% | inhibition [3] -6% | outcome [5] | outcome [6] | outcome [7] | outcome [8]
active: growth inhibition [1] 91% | growth inhibition [4] 99%

CCN(CC)CCCC(C)Nc1c2ccccc2nc2c1ccc1ccccc12 (stereo not given)
active: growth inhibition [4] 96%
inactive: growth inhibition [1] 34% | inhibition [2] 18% | inhibition [3] 3% | outcome [5] | outcome [6] | outcome [7] | outcome [8]

CN(C)CCNCc1ccc(-c2cccc(-c3nc4ccccc4[nH]3)c2)cc1
inactive: inhibition [2] 31% | inhibition [3] 6% | outcome [5] | outcome [6] | outcome [7] | outcome [8]
active: growth inhibition [1] 63% | growth inhibition [4] 101%

CC(=O)N(Cc1nc(-c2cc(C(F)(F)F)cc(C(F)(F)F)c2)cs1)c1c(C)cccc1C
active: growth inhibition [1] 99% | growth inhibition [4] 100%
inactive: inhibition [2] -2% | inhibition [3] 1% | outcome [5] | outcome [6] | outcome [7] | outcome [8]

O=C(Nc1ccc(-c2nc3ccccc3[nH]2)cc1)c1ccc(N2CCOCC2)c([N+](=O)[O-])c1
active: growth inhibition [4] 101%
inactive: growth inhibition [1] 28% | inhibition [2] 47% | inhibition [3] -8% | outcome [5] | outcome [6] | outcome [7] | outcome [8]

CC1CCN(CC[C@H]2CCCN2S(=O)(=O)c2cccc(NC(=O)c3ccc(-c4ccccc4)cc3)c2)CC1
active: growth inhibition [4] 87%
inactive: growth inhibition [1] 36% | inhibition [2] 38% | inhibition [3] -6% | outcome [5] | outcome [6] | outcome [7] | outcome [8]

O=C(NCc1ccc(Cl)c(Cl)c1)[C@H]1CNCCN1C(=O)c1ccccc1
active: growth inhibition [4] 97%
inactive: growth inhibition [1] 4% | inhibition [2] -5% | inhibition [3] 1% | outcome [5] | outcome [6] | outcome [7] | outcome [8]

c1cc(-c2ccc(CNCc3ccc(-c4csnn4)cc3)cc2)cc(-c2nc3ccccc3[nH]2)c1
active: growth inhibition [1] 96% | inhibition [2] 60% | growth inhibition [4] 100%
inactive: inhibition [3] -7% | outcome [5] | outcome [6] | outcome [7] | outcome [8]

N#CNC(=NCCCSc1csc(N=C(N)N)n1)NCCCCCCCCN=C(NC#N)NCCSCc1csc(N=C(N)N)n1
inactive: growth inhibition [1] 24% | inhibition [2] -1% | inhibition [3] -4% | outcome [5] | outcome [6] | outcome [7] | outcome [8]
active: growth inhibition [4] 91%

O=C(Nc1ccc(-c2nc3ccccc3[nH]2)cc1)c1cccc(S(=O)(=O)N2CCOCC2)c1
inactive: growth inhibition [1] 43% | inhibition [2] 6% | inhibition [3] -5% | outcome [5] | outcome [6] | outcome [7] | outcome [8]
active: growth inhibition [4] 89%

Nc1nc(N)c2c(ccc3c2ccn3CCCF)n1
inactive: growth inhibition [1] 0% | inhibition [3] 0% | outcome [5] | outcome [6] | outcome [7] | outcome [8]
active: inhibition [2] 61% | growth inhibition [4] 94%

O=C(Nc1cccc(-c2ccc(-c3nc4ccccc4[nH]3)cc2)c1)Nc1ccc(F)c(F)c1F
active: growth inhibition [4] 100%
inactive: growth inhibition [1] 38% | inhibition [2] 45% | inhibition [3] 5% | outcome [5] | outcome [6] | outcome [7] | outcome [8]

O=C(NC1CCN(c2ccnc(Nc3ccc(F)cc3)n2)C1)c1cc2ccccc2s1 (stereo not given)
active: growth inhibition [1] 80% | growth inhibition [4] 99%
inactive: inhibition [2] 6% | inhibition [3] -8% | outcome [5] | outcome [6] | outcome [7] | outcome [8]

c1cc(CN2CCCCC2)cc(-c2ccc(-c3nc4ccccc4[nH]3)cc2)c1
inactive: inhibition [2] 9% | inhibition [3] -2% | outcome [5] | outcome [6] | outcome [7] | outcome [8]
active: growth inhibition [1] 88% | growth inhibition [4] 101%

CCc1nc(N)nc(N)c1-c1ccc(F)c(F)c1
inactive: growth inhibition [1] -1% | inhibition [3] -3% | outcome [5] | outcome [6] | outcome [7] | outcome [8]
active: inhibition [2] 58% | growth inhibition [4] 98%

Cc1cc(CNCCCCCCNCc2cccc([N+](=O)[O-])c2)ccc1O
active: growth inhibition [4] 90%
inactive: growth inhibition [1] -1% | inhibition [2] 13% | inhibition [3] -8% | outcome [5] | outcome [6] | outcome [7] | outcome [8]

CCCCCn1c(Sc2ccc(C#N)c([N+](=O)[O-])c2)nnc1-c1ccccc1
inactive: growth inhibition [1] 15% | inhibition [2] 22% | inhibition [3] -2% | outcome [5] | outcome [6] | outcome [7] | outcome [8]
active: growth inhibition [4] 93%
